Rows were chosen to be rich in hits. Some 6.1% of all compounds tested hit in one or more screens of this group.
ERG-DNA inh: blocks human ERG Ets domain binding to DNA | P11308 | Potency, µM (titrated, usually from 76.9 µM), for inactives: top-dose FP activity, negative = inhibition, actives largely listed as inhibitors | fluorescence polarization, His-ERG Ets domain / labelled DNA | AID 624246 | 370,000 tested, 0.028% active; active = well fitted inhibition curve with a large enough effect in the polarisation, with a control signal flat; inconclusive = small, poorly fitted or top-dose-only effect, or effect the other way, or a change in a side signal; inactive = no such curve, though single readings can be large or run the other way; the % refers to the polarisation;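 note: polarization taken with two DNA probes labelled with fluorescein and Texas red; potency is the fitted concentration of half-maximal effect; % of control where 0% means no effect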
Target sequence (P11308 whole entry, looked up, the tested form may be a part): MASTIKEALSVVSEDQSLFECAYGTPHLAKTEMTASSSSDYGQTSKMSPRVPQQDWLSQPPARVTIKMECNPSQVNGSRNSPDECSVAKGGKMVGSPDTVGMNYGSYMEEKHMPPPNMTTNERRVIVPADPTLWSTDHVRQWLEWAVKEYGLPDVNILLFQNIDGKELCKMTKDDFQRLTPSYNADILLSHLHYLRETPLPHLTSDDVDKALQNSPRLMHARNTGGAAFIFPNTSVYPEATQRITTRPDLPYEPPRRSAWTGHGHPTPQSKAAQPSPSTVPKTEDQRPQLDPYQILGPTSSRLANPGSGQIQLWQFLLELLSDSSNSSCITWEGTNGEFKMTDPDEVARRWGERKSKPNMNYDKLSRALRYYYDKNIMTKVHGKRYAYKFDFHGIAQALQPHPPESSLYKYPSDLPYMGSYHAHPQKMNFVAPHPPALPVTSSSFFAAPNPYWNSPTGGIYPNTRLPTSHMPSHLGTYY
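His-tagged ERG Ets domain (1 uM in the protein solution; 300mM KCl, 50mM Tris-HCl, 1mM EDTA, 1mM DTT, pH 7.5) received compound, then a probe mix of 5 nM fluorescein-DNA and 100nM Texas-615-DNA. Fluorescence polarization was read for both dyes.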
D1 antagonist: human D1 dopamine receptor antagonism; P21728; HEK293 TREx D1 cells, calcium flux, dopamine EC80; hits give low values; activity change, negative = inhibition, % at 10 µM; 360,000 tested, 3.2% active; AID 504652; in the data active = activity change below about -30%; note: % is set by controls: 0 for no effect and ±100 for the full control effect
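Kinetic fluorescence of a calcium dye serves as the read-out. D1-expressing Hek293 Trex cells, induced overnight at 30 C, are exposed to compound for 180 s before an EC80 dopamine addition, then read 180 s further.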
D1 potentiator: enhances dopamine response at the human D1 receptor; potentiation, % at 10 µM; 360,000 tested, 0.036% active; HEK293 TREx D1 cells, calcium flux, dopamine EC20 potentiation; P21728; in the data active = potentiation above about 30%; note: 0% is about no effect
D1 agonist: agonists of human D1 dopamine receptor; P21728; HEK293 T-REx D1 cells, calcium flux, agonist mode; activation, % at 2 µM; 360,000 tested, 1% active; AID 504660; in the data active = activation above about 30%; note: 0% is about no effect
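Inducible HEK293 T-REx D1 cells, force-coupled to calcium signalling, were plated at 4000 cells/well with tetracycline and held overnight at 30 C. After no-wash calcium dye loading, compound-evoked calcium rise over 180 s flagged agonists.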
D3 antag: blocks the human D3 dopamine receptor | max response, negative = inhibition, % | P35462 | D3R cells, DiscoveRx beta-arrestin luminescence, antagonist mode; hits give low values | 360,000 tested, 2.5% active; in the data active = max response below about -50%; inconclusive = no clear call, values can overlap the other calls; note: % is set by controls: 0 for no effect and ±100 for the full control effect
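Cells plated overnight at 1500 cells/well, then exposed to library compounds with dopamine controls for 90 minutes at 37 degrees C. DiscoveRx reagent added for 30–60 minutes at room temperature; luminescence read, quantitative HTS format.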
D3 ag: agonists of human D3 dopamine receptor | AID 652048 | D3R DiscoveRx beta-arrestin cells, luminescence, 90 min | P35462 | max activation, % | 410,000 tested, 0.58% active; in the data active = max activation above about 30%; note: 0% is about no effect
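Agonist-mode cell screen: cells plated at 1500/well and incubated overnight at 37 °C, then exposed to library compounds for 90 min at 37 °C. Detection reagent was added for 30–60 min at room temperature, and luminescence was read.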
* hit, by the source's call; ? = inconclusive; . = not tested or not shown; [ ] = dose if it differs, or a comment.

SMILES	ERG-DNA inh	D1 antagonist	D1 potentiator	D1 agonist	D3 antag	D3 ag
O=c1c2ccccc2c2ccccc2c(=O)n1Cc1cccnc1	.	-22	-7	0	-108*	-9
Cc1ccc(-n2c(SCc3ccccc3)nc3c([nH]c4ccccc43)c2=O)cc1	-4%	-33*	-1	-1	.	6
CC(=O)N1CCOc2ccc(S(=O)(=O)N3CCCCC3)cc21	5%	-4	-7	6	5	-4
O=C(NC(=O)N1CCCCCC1)c1ccccc1	2%	2	-1	0	-6	-1
CCOC(=O)C1=CCN(S(=O)(=O)c2ccc(F)cc2)C1c1cccc(C)c1 (stereo unspecified)	.	.	.	.	2	6
Oc1sc(C=Nc2ccccc2)c2ccccc12	-1%	-16	-2	172*	22	1
CCCn1ccc2c(OCC(=O)Nc3cc(C)ccc3C)cccc2c1=O	10%	.	-4	46*	.	8
Fc1ccc(CCn2c(Cn3c(-c4cnccn4)nc4ccccc43)nc3ccccc32)cc1	.	.	.	.	-59*	-14
CC(C)(C)OC(=O)C[C@@H]1C/C=C\C[C@H](CC(=O)N(CCO)Cc2ccccc2)C(=O)NC[C@@H](c2ccccc2)OC1=O	-10%	.	.	.	-96*	-42
COc1ccc(N2CCN(c3ccc(N4C(=O)CC(C)C4=O)cc3[N+](=O)[O-])CC2)cc1 (stereo unspecified)	19%	-22	-8	24	9	4
CCCCCOC(=O)c1ccc(OC(=O)c2cncc(Br)c2)cc1	.	-1	-2	2	-74*	-1
OC(COc1cccc2ccccc12)CN1CCN(c2ccccc2Cl)CC1 (stereo unspecified)	-14%	-10	-1	4	-81*	27
CCC1=C2CC[C@H]3C(=O)N(C)C(=O)[C@H]3[C@H]2[C@@]2(Cc3ccccc3)C(=NCCOC)OC(=O)N2C1=O	0%	1	4	9	4	38*
c1ccc2c(c1)nc(N1CCOCC1)c1c3ccccc3[nH]c21	-1%	-57*	-4	4	10	9
Cc1ccc(S(=O)(=O)Nc2cccc3ncccc23)s1	4%	3	3	11	-77*	-25
COc1ccc(Cl)cc1-c1n[nH]c(=S)o1	1%	9	9	0	-84*	-5
C[C@]12c3[nH]c4ccc(Cl)cc4c3CCN1C(=O)[C@@H](CC(=O)NCc1cccc(C(F)(F)F)c1)C[C@@H]2C(=O)N1CCOCC1	1%	.	.	.	-3	2
O=C(CCCN1CCC(C(=O)c2ccc(F)cc2)CC1)c1ccc(F)cc1	-3%	-85*	-8	7	-101*	-23
Cc1c(C(=O)Nc2ccc(F)c(F)c2)oc2ccc(S(=O)(=O)N3CCC4(CC3)OCCO4)cc12	-1%	-13	-3	3	.	31*
Nc1n[nH]c(N)c1N=Nc1cccc(F)c1	-6%	1	1	1	-2	-7
CCCCNC(=O)CCc1c(C)nc2cc(-c3ccccc3)nn2c1C	-5%	-24	-4	1	.	-6
C=CCn1c2ccccc2c(=O)c2cc(C#Cc3cc(OC)cc(OC)c3)ccc21	5%	.	-1	4	51	50*
O=C1COc2ccc(C(=O)COC(=O)c3ccc(F)cc3Cl)cc2N1	-3%	.	.	.	-4	-3
CC1(OC(=O)C2CCCC2)C(=O)C=C2C=C(c3ccsc3)N(Cc3ccco3)C=C2C1=O (stereo unspecified)	14%	-17	3	4	17	3
COc1ccccc1N1CCN(C(c2ccc(N(C)C)cc2)c2nnnn2CCc2ccccc2)CC1 (stereo unspecified)	-5%	2	-5	9	-51*	1
SMILES	ERG-DNA inh	D1 antagonist	D1 potentiator	D1 agonist	D3 antag	D3 ag
Cc1nc2nncn2c(NCc2ccc(F)cc2)c1C	9%	-17	-2	5	.	7
Oc1ccc(Cl)cc1CNCc1ccc(F)cc1	-8%	-16	-8	60*	-81*	-43
O=C(O)CN1C(=O)/C(=C/c2ccc(N3CCCCC3)o2)SC1=S	.	-14	8	7	-13	2
Cc1ccc(S(=O)(=O)N2CCOCC2)cc1NC(=O)CNCc1ccccc1Cl	14%	5	-5	8	-15	35*
COc1cc(NC(=O)COC(=O)C2CC2)c(C)cc1[N+](=O)[O-]	.	7	-5	4	-1	-3
CCCCCCCCC1=NCCc2c1[nH]c1ccccc21	8%	-14	-11	38*	-17	-7
O=C(c1ccc(Cl)c(Cl)c1)c1cc(-c2ccccn2)c(N2CCOCC2)s1	-1%	.	.	.	-19	-5
O=C(Cc1ccccc1Cl)Nc1cc(S(=O)(=O)N2CCOCC2)ccc1N1CCOCC1	-13%	18	14	2	2	0
COc1ccc(Cl)cc1N1CCN(CCNC(=O)Nc2ccccc2C)CC1	14%	-15	-10	8	-131*	-17
COC(=O)c1ccc(-n2nnnc2SCC(=O)N2CCCCC2)cc1	0%	-30*	-4	5	18	-7
CCCCN(CC)C(=O)c1n[nH]c(=O)c2ccccc12	-1%	-8	-6	0	-6	24
O=S(=O)(c1ccc2ccccc2c1)N1CCN=C1SCc1cccnc1	-3%	-34*	-2	3	8	7
Cc1cccc(C2=NN(c3ccccc3)[C@H](CO)[C@H]2c2ccccc2)c1	3%	.	.	.	14	42*
Cc1ccnc(NC(=O)CCCc2ccccc2)c1	-12%	-2	-2	5	-14	-1
COc1ccccc1N1CCN(Cc2nnc(-c3ccccc3C)o2)CC1	2%	-3	-3	1	.	-23
O=C1[C@H]2[C@H](C=CC[C@H]2C(=O)N2CCOCC2)CCN1Cc1ccc(Cl)c(Cl)c1	0%	.	.	.	0	-5
CCOCc1c(C(=O)NCc2ccccc2CN2CCCC2)oc2ccccc12	-6%	-30*	-6	1	22	-18
CCCCCCCCCCn1c2c(c(=N)c3c1CCC3)CCC2	5%	1	-2	22	-27	-6
CCC(CC)NC(=O)c1cccc(Br)c1	2%	-2	1	1	4	3
O=C(CN(c1ccccc1)S(=O)(=O)c1ccccc1)N/N=C/c1ccc(OC2CSC2)cc1	.	3	1	3	.	.
CCc1ccc(C(=O)Nc2ccc3nc(C)ccc3c2)cc1	11%	-31*	-10	2	5	-12
O=C(NCc1ccncc1)c1nc(-c2ccc(C(F)(F)F)cc2)no1	1%	-39*	-10	8	17	3
CC(SCC(=O)O)c1nc2ccccc2[nH]1 (stereo unspecified)	1%	6	-3	8	-13	-1
